# Experimental data taken from PubChem BioAssay (NCATS).
# Results filed as inconclusive are left out. Unmarked numbers belong to inactive results. Active and inactive are the calls of the source. Calls follow the shape of the dose curve; as a rule, active = well fitted inhibition curve with a large enough effect; inconclusive = small, poorly fitted or top-dose-only effect; inactive = flat fitted curve, though single readings scatter. Where a SMILES comes first, the peptide text is derived from it. [ ]: non-standard residue; d: D form. ξ: configuration not given here. ξLac(3-iPr) = CC(C)CC(O)C(=O)O; NMeV = CN[CH](C(=O)O)C(C)C; βAla = NCCC(=O)O
# Test system: NIH3T3
# Experiment: Cytotoxic Profiling of Annotated Libraries Using Quantitative High-Throughput Screening (AID 1296008); also: nearly all actives have a fitted effect of over 60% in size
# Settings: Five cell lines viability, CellTiter-Glo ATP luminescence, 48-72 h; max response: hits give low values
# In short: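 Cytotoxicity was measured as CellTiter-Glo ATP luminescence, read after 10 min at room temperature. Compound treatment of the cells lasted 48 or 72 hr at 37 degrees Celsius in a qHTS format.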
# % is scaled to controls: 0 for no effect and ±100 for the full control effect; potency is read from the fitted curve at half-maximal effect.
Structure (SMILES),max response [%],Potency
C[C@@H]1C(=O)O[C@H](C)[C@H]1CC(=O)[C@](C)(O)[C@H]1CC[C@@]2(O)C3=CC(=O)[C@@H]4C[C@@H](O)[C@@H](O)C[C@]4(C)C3CC[C@]12C (some centres not stated),1.5,
COC(=O)C1=CO[C@@H](O)C2C(CO)=CCC12 (some centres not stated),-2.89,
COc1cc2ncnc(Nc3ccc(F)c(Cl)c3)c2cc1NC(=O)/C=C/CN1CCCCC1,,16400 nM (active)
CCCOc1ccc(-c2nc(OC)c3ccccc3n2)cc1,1.75,
CC1(C)CC[C@]2(C(=O)O[C@@H]3O[C@H](CO)[C@@H](O)[C@H](O)[C@H]3O)CC[C@]3(C)C(=CCC4[C@@]5(C)C[C@@H](O)[C@H](O)C(C)(C)C5CC[C@]43C)C2[C@@H]1O (some centres not stated),-3.15,
CC(C)C(=O)OC[C@H]1O[C@H](O[C@H]2O[C@H](CO)[C@@H](O)[C@H](O)[C@H]2O)[C@H](O)[C@@H](O)[C@@H]1O,-1.4,
C/C=C1\[C@H](O[C@@H]2O[C@H](CO)[C@@H](O)[C@H](O)[C@H]2O)OC=C2C(=O)OCCc3ccc(O)c(c3)Oc3ccc(cc3)CCOC(=O)C[C@H]21,-1.53,
O=C(O)c1ccc(OC2OC(CO)C(O)C(O)C2O)cc1 (configuration not stated),1.85,
CC12CCC(OC3OC(CO)C(O)C(OC4OC(CO)C(O)C(O)C4O)C3O)CC1CCC1C2CCC2(C)/C(=C3/COC(=O)C3)CCC12O (configuration not stated),4.18,
OC[C@H]1O[C@@H](O[C@H]2[C@H](OCCc3ccccc3)O[C@H](CO)[C@@H](O)[C@@H]2O)[C@H](O)[C@@H](O)[C@@H]1O,-1.68,
C=C[C@H]1[C@H](O[C@@H]2O[C@H](CO)[C@@H](O)[C@H](O)[C@H]2O)OC=C(C(=O)OC)[C@H]1CC(=O)O,-8.69,
O=C(/C=C\c1ccc(O)cc1)N[C@@H](Cc1ccc(O)cc1)C(=O)O,-0.22,
CCC1C(=O)OC23C=C[C@@H]4C(C(=O)O)=CO[C@H](O[C@@H]12)[C@@H]43 (some centres not stated),0.895,
COc1cc(O)c2c(c1)C1=CC(O)C(O)CC1(C)OC2=O (configuration not stated),-6.33,
Fc1ccc2nc(CCC#Cc3ccccn3)cn2c1,-0.863,
CC1OC(OCC2OC(OC3CCC4(C)C(CCC5(C)C4CC=C4C6CC(C)(C)CCC6(C(=O)OC6OC(CO)C(O)C(O)C6O)CCC45C)C3(C)CO)C(O)C(O)C2O)C(O)C(O)C1O (configuration not stated),0.258,
Cc1cccc(S(=O)(=O)N2CCC[C@@H]2CCN2CCC(C)CC2)c1,-11.7,
CC(Oc1ccc2[nH]nc(/C=C/c3cnn(CCO)c3)c2c1)c1c(Cl)cncc1Cl (configuration not stated),,517 nM (active)
NC(=O)[C@H](O[C@@H]1O[C@H](CO)[C@@H](O)[C@H](O)[C@H]1O)c1ccccc1,4.94,
Nc1ncnc2c([C@@H]3N[C@H](CO)[C@@H](O)[C@H]3O)c[nH]c12,-4.07,
O=C1CSc2ccccc2N1Cc1cccc(C(F)(F)F)c1,4.03,
O=C(Nc1ccn[nH]1)c1c(F)cccc1F,3.6,
Cc1cccc(/C=N/Nc2cc(N3CCOCC3)n3nc(-c4ccncc4)cc3n2)c1,,651 nM (active)
CC1C(=O)CC2C3CCC(C(=O)O)C12CC3(C)CO (configuration not stated),-4.76,
CCc1ccc(Cc2ccc3c(c2)[C@]2(OC3)O[C@H](CO)[C@@H](O)[C@H](O)[C@H]2O)cc1,1.11,
CC(C)CC1OC(=O)C2CCCN2C(=O)CCNC(=O)C(Cc2ccccc2)NC(=O)C(C(C)C)N(C)C(=O)C(C(C)C)N(C)C1=O (configuration not stated) (cyclo([ξLac(3-iPr)][NMeV][NMeV]F[βAla]P); configuration not given here),0.588,
C=C(C)C1CC[C@]2(C(=O)O)CC[C@]3(C(=O)O)[C@H](CCC4[C@@]5(C)CC[C@H](O)C(C)(C)C5CC[C@]43C)C12 (some centres not stated),-12.2,
